Counter-ions that a name gives are not always drawn. Over roughly 2,000 compounds, “fractional viability relative to vehicle” has its median near 0.92; the lowest 2% begin near 0.11. The entries come from a sample that favours the lowest values as a whole.

The assay concerns TYKNU. As to the kind of experiment: fractional viability relative to vehicle; TYKNU is a high-grade serous ovarian cancer line; higher = less growth inhibition. Particulars: 72 h, genotype: OPA1 knockout (sgOPA1 #2). The essentials: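 Drug treatment lasted 72 h, with cells grown at 37 °C in 5% CO2 in RPMI 1640 supplemented with 10% FBS. Beforehand, TYKNU control cells or their lentiCRISPRv2 knockout derivatives had been seeded at 500 cells per well into drug-stamped 384-well plates carrying a ~2100-compound library at 2 or 10 μM, in duplicate. Viability came from Cell Titer Glo luminescence, with averaged duplicate treatment wells normalised to duplicate control wells in the same plate position.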

Regarding `COc1nc(OCc2cccc(-c3ccccc3)c2C)ccc1CNCCNC(C)=O` [PD-1/PD-L1 inhibitor 2], the fractional viability reads like this: (2uM) 0.912; (10uM) 0.487.

The molecule `COc1cc2nc(N3CCCN(C)CC3)nc(NC3CCN(Cc4ccccc4)CC3)c2cc1OC` had a fractional viability (2uM) of 0.506 and a fractional viability (10uM) of 0.0546.

In turn, `CN(C)CCOc1ccc(-c2nc(-c3ccncc3)c(-c3ccc4c(c3)CC/C4=N\O)[nH]2)cc1` gave a fractional viability (2uM) of 0.833 and a fractional viability (10uM) of 0.0595.

Consider `CNC1CCC(N(Cc2cccc(-c3ccncc3)c2)C(=O)c2sc3ccccc3c2Cl)CC1` (stereo not given) [Smoothened Agonist (SAG) HCl], for which the fractional viability is, setting by setting: (2uM) 0.918; (10uM) 0.259.

Turning to `Cc1cc(Cn2cnc3c2CC(C(=O)O)N(C(=O)C(c2ccccc2)c2ccccc2)C3)ccc1N(C)C` (stereo not given), the fractional viability by setting is: (2uM) 0.986; (10uM) 0.95.

In turn, `NC(CO)(CO)CO` [Trometamol] came in with a fractional viability (2uM) of 0.883 and a fractional viability (10uM) of 0.842.

Turning to `O=C(O)c1ccc(-c2c[nH]c3ncc(-c4ccccc4)cc23)cc1C1CCCC1`, the fractional viability runs as follows: (2uM) 0.98; (10uM) 1.11.

For `CCc1cccc(CC)c1NC(=O)N1Cc2[nH]nc(NC(=O)c3ccc(N4CCN(C)CC4)cc3)c2C1`, the fractional viability was 1.02 (2uM) and 0.885 (10uM).

As to `Nc1ncnc2c1C(=O)N(c1ccc([C@H]3CC[C@H](CC(=O)O)CC3)cc1)CCO2`, the fractional viability turned out to be 0.723 (2uM) and 0.773 (10uM).

For `O=C(NO)c1cccc(C(=O)NCCc2ccccc2)c1`, the fractional viability runs as follows: (2uM) 0.926; (10uM) 0.933.

For the molecule `Nc1cccc(S(=O)(=O)N2CCCN(S(=O)(=O)c3ccc4c(c3)OCCO4)CC2)c1`, the fractional viability (2uM) is 0.783 and the fractional viability (10uM) was found to be 0.849.

As to `Cc1nc(N(C)C(=O)Cc2ccc(-c3ccccn3)cc2)sc1S(N)(=O)=O` [Pritelivir (BAY 57-1293)], the fractional viability came out at 0.924 (2uM) and 0.791 (10uM).

Consider `C[C@@]1(c2cc(-c3cncnc3)c(F)cc2F)CCSC(N)=N1`, for which the fractional viability runs as follows: (2uM) 1.12; (10uM) 0.948.

Take `NC(=O)c1nc(F)cnc1O` [Favipiravir (T-705)]: the fractional viability was determined as 0.744 (2uM) and 0.765 (10uM).

Consider `CC(C)c1nc(N(C)S(C)(=O)=O)nc(-c2ccc(F)cc2)c1/C=C/[C@@H](O)C[C@@H](O)CC(=O)O` [Rosuvastatin Calcium], for which the fractional viability amounted to 1.06 (2uM) and 1.07 (10uM).

For the molecule `CC(CNC(=O)c1cccnc1)NC(=O)c1cccnc1` (stereo not given) [Nicaraven], the fractional viability reads like this: (2uM) 0.886; (10uM) 0.93.

`C=CCNC1=C2C[C@@H](C)C[C@H](OC)[C@H](O)[C@@H](C)/C=C(\C)[C@H](OC(N)=O)[C@@H](OC)/C=C\C=C(/C)C(=O)NC(=CC1=O)C2=O` [17-AAG (Tanespimycin)]: the fractional viability is, setting by setting: (2uM) 0.652; (10uM) 0.468.

Turning to `CC(C)C[C@H](NP(=O)(O)O[C@@H]1O[C@@H](C)[C@H](O)[C@@H](O)[C@H]1O)C(=O)N[C@@H](Cc1c[nH]c2ccccc12)C(=O)O` [Phosphoramidon Disodium Salt], the fractional viability reads like this: (2uM) 0.899; (10uM) 0.879.

`C[C@H](NC(=O)/C(C#N)=C/c1cccc(Br)n1)c1ccccc1` yielded a fractional viability (2uM) of 0.867 and a fractional viability (10uM) of 0.0926.

With `CCOC(=O)c1ccc(NC2CCCCC2)c(N)c1` [Ferrostatin-1 (Fer-1)], the fractional viability reads like this: (2uM) 1.03; (10uM) 0.934.

`CC1(C)CC(=O)c2c(C(F)(F)F)nn(-c3ccc(C(N)=O)c(N[C@H]4CC[C@H](O)CC4)c3)c2C1` had a fractional viability (2uM) of 0.668 and a fractional viability (10uM) of 0.574.

As for `CN1CCN(C2CCN(C(=O)Nc3cc(Oc4ccc(NC(=O)C5(C(=O)Nc6ccc(F)cc6)CC5)c(F)c4)ccn3)CC2)CC1` [Golvatinib (E7050)], the fractional viability (2uM) turned out to be 0.92 and the fractional viability (10uM) amounted to 0.485.

Turning to `CN(C)Cc1cccc(N=C(c2ccccc2)c2c(O)[nH]c3cc(C(=O)N(C)C)ccc23)c1`, the fractional viability was determined as 1.13 (2uM) and 0.78 (10uM).

In the case of `COc1cc(OC)c(C(=O)CCCN2CCCC2)c(OC)c1` [Buflomedil HCl], the fractional viability turned out to be 0.851 (2uM) and 0.685 (10uM).

The molecule `C=CC(=O)Nc1cccc(Oc2nc(Nc3ccc(N4CCN(C)CC4)cc3OC)ncc2Cl)c1` registered a fractional viability (2uM) of 0.964 and a fractional viability (10uM) of 0.766.

On to `Cc1cc(Nc2ccc(NC(=O)c3ccc(Nc4ccnc5ccccc45)cc3)cc2)nc(N)n1`, for which the fractional viability runs as follows: (2uM) 0.043; (10uM) 0.0318.

Turning to `Nc1ccc(-c2ccc3ncc4ccc(=O)n(-c5cccc(C(F)(F)F)c5)c4c3c2)cn1` [Torin 2], the fractional viability runs as follows: (2uM) 0.36; (10uM) 0.363.

For `CCOC(=O)[C@@H](N)Cc1ccc(-c2cc(O[C@H](c3ccc(Cl)cc3-n3ccc(C)n3)C(F)(F)F)nc(N)n2)cc1` [Telotristat Etiprate (LX 1606 Hippurate)], the fractional viability reads like this: (2uM) 0.935; (10uM) 0.335.

Turning to `OCCn1cc(-c2cnc3nnn(Cc4ccc5ncccc5c4)c3n2)cn1`, the fractional viability came out at 1.09 (2uM) and 1.14 (10uM).

As to `CNC(=O)c1cc(Oc2ccc3nc(N[C@@H]4CCCC[C@H]4O)sc3c2)ccn1`, the fractional viability (2uM) worked out at 0.831 and the fractional viability (10uM) turned out to be 0.74.

`O=[N+]([O-])c1cn2c(n1)OC[C@@H](OCc1ccc(OC(F)(F)F)cc1)C2`: the fractional viability runs as follows: (2uM) 1.15; (10uM) 1.66.

For the molecule `CC(C)(C)c1ccc(S(=O)(=O)NCc2ccc(C(=O)Nc3cccnc3)cc2)cc1`, the fractional viability runs as follows: (2uM) 0.306; (10uM) 0.165.

With `CC(C=CC(=O)NO)=CC(C)C(=O)c1ccc(N(C)C)cc1` (stereo not given) [Trichostatin A (TSA)], the fractional viability is, setting by setting: (2uM) 0.335; (10uM) 0.298.

Take `CC1(C)CC[C@]2(NC(=O)C(C)(F)F)CC[C@]3(C)[C@H](C(=O)C=C4[C@@]5(C)C=C(C#N)C(=O)C(C)(C)[C@@H]5CC[C@]43C)[C@@H]2C1` [Omaveloxolone (RTA-408)]: the fractional viability worked out at 0.166 (2uM) and 0.0407 (10uM).

Regarding `Cc1noc(C)c1-c1ccc(-c2cc(C(N)=O)c(NC(N)=O)s2)c(O[C@H]2CCNC2)c1`, the fractional viability was found to be 0.847 (2uM) and 0.778 (10uM).

The record behind these values is the supplement of paper PMC5919970.
